Experimental data reported in PubChem BioAssay (NCI).
About 79,000 compounds went through this panel and 15% of them were active in at least one assay; those are over-represented in the sample as a whole. Active and inactive are the calls of the source. Rule as the data show it: active = growth inhibition above about 70%; inactive = the rest.

test: NCI Yeast Anticancer Drug Screen. Data for the cln2 rad14 strain (AID 165);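 also: 0% = growth equal to vehicle treated cultures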; settings: S. cerevisiae cln2 rad14 strain, at 50.0 µM, stronger effect = higher value
Summary of the method: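 Compounds are applied to the cln2 rad14 yeast strain, and growth is then compared with that of vehicle-treated cultures to give inhibition.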

With `CCN(CC)C(=N)N` as the compound, how does the growth inhibition read?
Its growth inhibition is -34.2% (inactive).

With `Cc1ccc(-n2nnc(-c3ccc(Cl)c(Cl)c3)n2)cc1` as the compound, how does the growth inhibition read?
The growth inhibition was -12.1% (inactive).

With `CN(C)C(=O)NC(=S)N(C)C` as the compound, how does the growth inhibition read?
Its growth inhibition is -13.2% (inactive).

With `CCOC(=O)C1=CC(C)(C(=O)OCC)Nc2c(nc(N)[nH]c2=O)N1` (stereo not given) as the compound, how does the growth inhibition read?
Its growth inhibition is 4.35% (inactive).

For `Cc1cc(Br)c(NC(=O)c2csnn2)c(Br)c1`, which growth inhibition is on record?
The growth inhibition was -26.8% (inactive).

With `COc1ccc(COC(=O)Oc2ccc(Cl)cc2)cc1OC` as the compound, how does the growth inhibition read?
The growth inhibition was 79.8% (active).

Which growth inhibition does the source give for `S=C1Cc2c([nH]c3ccccc23)-c2ccccc2N1` here?
The growth inhibition was -3.9% (inactive).

With `Cc1cc(N(CCC#N)CCC#N)ccc1/C=C/C(=O)Nc1cccc(Cl)c1` as the compound, how does the growth inhibition read?
Its growth inhibition is 13.2% (inactive).

With `O=C(C(=O)N1CCc2ccccc21)c1c[nH]c2ccccc12` as the compound, how does the growth inhibition read?
Its growth inhibition is 3.1% (inactive).

For `Clc1ccc2c(Cl)ncnc2c1I`, which growth inhibition is on record?
The growth inhibition was 3% (inactive).

Which growth inhibition does the source give for `C=CCC12CC(C)OC1=Nc1ccccc1NC2=O` (stereo not given) here?
Its growth inhibition is 21.1% (inactive).

For `O=C1c2ccccc2C(=O)N1N1C(=O)C2C3CCC(O3)C2C1=O` (stereo not given), which growth inhibition is on record?
The growth inhibition was 15.9% (inactive).

With `CCOC(=O)c1cn(C2OC(COC(=O)c3ccccc3)C(OC(=O)c3ccccc3)C2OC(=O)c2ccccc2)c(=O)nc1N` (stereo not given) as the compound, how does the growth inhibition read?
Its growth inhibition is -32% (inactive).

With `O=[N+]([O-])c1cc(O)ccc1O` as the compound, how does the growth inhibition read?
The growth inhibition was -10.7% (inactive).

For `CC1=CC2N(C=C1)C(c1cccc([N+](=O)[O-])c1)=NON2c1cc(C)ccn1` (stereo not given), which growth inhibition is on record?
Its growth inhibition is 13.6% (inactive).

Which growth inhibition does the source give for `Oc1c(Cl)c(Cl)c(O)c2ccccc12` here?
The growth inhibition was 44.2% (inactive).

Which growth inhibition does the source give for `CCOC(=O)c1c(-c2ccccc2)c(-c2ccccc2)cn1C` here?
Its growth inhibition is 25.9% (inactive).

Which growth inhibition does the source give for `C1#CCSCC#CCSC1` here?
The growth inhibition was 24.2% (inactive).

For `COc1cc(CN2CCN(CCO)CC2)c(O)c(CN2CCN(CCO)CC2)c1`, which growth inhibition is on record?
The growth inhibition was -6.9% (inactive).

Which growth inhibition does the source give for `Cc1ccncc1.[O]=[Ge].[O]=[Ge].[O]=[Ge].[O]=[Ge].[O]=[Ge].[O]=[Ge][OH].[O]=[Ge][OH]` here?
The growth inhibition was -23.1% (inactive).

With `N#CCOS(=O)(=O)O` as the compound, how does the growth inhibition read?
Its growth inhibition is -6.7% (inactive).

With `CC1=NN(c2cc(S(=O)(=O)O)ccc2Cl)C(=O)C1N=Nc1ccccc1` (stereo not given) as the compound, how does the growth inhibition read?
The growth inhibition was 12.3% (inactive).

With `CN1NC(=O)CC1c1ccccc1` (stereo not given) as the compound, how does the growth inhibition read?
Its growth inhibition is 11.1% (inactive).

For `C/C(CCc1cnc2ccccc2c1)=N/NC(N)=O`, which growth inhibition is on record?
The growth inhibition was 37.8% (inactive).

Which growth inhibition does the source give for `N#Cc1ccc(OCCCCCOc2ccc(C#N)cc2I)c(I)c1` here?
The growth inhibition was -22.8% (inactive).

For `OC1(c2ccccc2)c2ccccc2Oc2cc(Cl)ccc21` (stereo not given), which growth inhibition is on record?
Its growth inhibition is 10.3% (inactive).

For `C=CCOC(=O)c1c(Cl)c(Cl)c(Cl)c(Cl)c1C(=O)O`, which growth inhibition is on record?
Its growth inhibition is 25.9% (inactive).

Which growth inhibition does the source give for `CC1COC(C(=O)O)(c2ccccc2)O1` (stereo not given) here?
The growth inhibition was -17.6% (inactive).

With `CCOC(=O)c1ccc(=O)n2c1[nH]c1ccccc12` as the compound, how does the growth inhibition read?
The growth inhibition was -0.45% (inactive).

Which growth inhibition does the source give for `CCO/C=N/c1oc(-c2ccccc2)nc1C#N` here?
The growth inhibition was -38.1% (inactive).

Which growth inhibition does the source give for `CCCCCCCCCCCCn1[nH]c(C)c(C(=S)SCCCCCCCC)c1=O` here?
Its growth inhibition is 1.45% (inactive).

With `O=C(Nc1ccc(C(=O)O)cc1)Nc1nccs1` as the compound, how does the growth inhibition read?
The growth inhibition was -16.7% (inactive).

With `COC(=O)C(C(=O)C(=O)NC1=C(Cl)C(=O)c2ccccc2C1=O)c1csc(-n2nc(-c3ccccc3)cc2-c2ccccc2)n1` (stereo not given) as the compound, how does the growth inhibition read?
The growth inhibition was 0.85% (inactive).

With `CCOC(=O)NC(CCl)NC(=O)OCC` as the compound, how does the growth inhibition read?
The growth inhibition was -77% (inactive).

With `COCn1cnc2c(ccn2C2OC(CO)C(O)C2O)c1=O` (stereo not given) as the compound, how does the growth inhibition read?
Its growth inhibition is -2.1% (inactive).

With `CC(C)=CCNc1nc(Cl)nc2nc[nH]c12` as the compound, how does the growth inhibition read?
The growth inhibition was -14.5% (inactive).

Which growth inhibition does the source give for `CCCCC(N)=O` here?
The growth inhibition was 5.7% (inactive).

For `O=C1C2C(C(=O)N1c1cccc3ccccc13)C1(Cl)C(Cl)=C(Cl)C2(Cl)C1(Cl)Cl` (stereo not given), which growth inhibition is on record?
The growth inhibition was 91.5% (active).

With `COc1ccc(NC(=O)CCC(=O)CC(=O)c2ccc(C)cc2)cc1` as the compound, how does the growth inhibition read?
Its growth inhibition is -23.4% (inactive).

With `Cc1cc(=O)[nH]c(=O)[nH]1` as the compound, how does the growth inhibition read?
Its growth inhibition is -4.15% (inactive).

test: NCI Yeast Anticancer Drug Screen. Data for the bub3 strain (AID 167); settings: S. cerevisiae bub3 mutant strain, at 50.0 µM, stronger effect = higher value
Summary of the method: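 Mutant yeast screening strain plus compound; vehicle-treated cultures serve as the 0% inhibition reference.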

Which growth inhibition does the source give for `CCN(CC)C(=N)N` here?
The growth inhibition was -22% (inactive).

Which growth inhibition does the source give for `Cc1ccc(-n2nnc(-c3ccc(Cl)c(Cl)c3)n2)cc1` here?
Its growth inhibition is -18.6% (inactive).

With `CN(C)C(=O)NC(=S)N(C)C` as the compound, how does the growth inhibition read?
The growth inhibition was 4.05% (inactive).

Which growth inhibition does the source give for `CCOC(=O)C1=CC(C)(C(=O)OCC)Nc2c(nc(N)[nH]c2=O)N1` (stereo not given) here?
The growth inhibition was -35.3% (inactive).

Which growth inhibition does the source give for `Cc1cc(Br)c(NC(=O)c2csnn2)c(Br)c1` here?
The growth inhibition was 2.65% (inactive).

Which growth inhibition does the source give for `COc1ccc(COC(=O)Oc2ccc(Cl)cc2)cc1OC` here?
Its growth inhibition is 90.5% (active).

With `S=C1Cc2c([nH]c3ccccc23)-c2ccccc2N1` as the compound, how does the growth inhibition read?
Its growth inhibition is 23.2% (inactive).

Which growth inhibition does the source give for `Cc1cc(N(CCC#N)CCC#N)ccc1/C=C/C(=O)Nc1cccc(Cl)c1` here?
The growth inhibition was 27.4% (inactive).

With `O=C(C(=O)N1CCc2ccccc21)c1c[nH]c2ccccc12` as the compound, how does the growth inhibition read?
The growth inhibition was -2.95% (inactive).

Which growth inhibition does the source give for `Clc1ccc2c(Cl)ncnc2c1I` here?
Its growth inhibition is 4.4% (inactive).

For `C=CCC12CC(C)OC1=Nc1ccccc1NC2=O` (stereo not given), which growth inhibition is on record?
The growth inhibition was 7.2% (inactive).

With `O=C1c2ccccc2C(=O)N1N1C(=O)C2C3CCC(O3)C2C1=O` (stereo not given) as the compound, how does the growth inhibition read?
Its growth inhibition is 17.5% (inactive).

Which growth inhibition does the source give for `CCOC(=O)c1cn(C2OC(COC(=O)c3ccccc3)C(OC(=O)c3ccccc3)C2OC(=O)c2ccccc2)c(=O)nc1N` (stereo not given) here?
The growth inhibition was 7.45% (inactive).

For `O=[N+]([O-])c1cc(O)ccc1O`, which growth inhibition is on record?
Its growth inhibition is -1% (inactive).

With `CC1=CC2N(C=C1)C(c1cccc([N+](=O)[O-])c1)=NON2c1cc(C)ccn1` (stereo not given) as the compound, how does the growth inhibition read?
The growth inhibition was -1% (inactive).

For `Oc1c(Cl)c(Cl)c(O)c2ccccc12`, which growth inhibition is on record?
Its growth inhibition is 8.1% (inactive).

For `CCOC(=O)c1c(-c2ccccc2)c(-c2ccccc2)cn1C`, which growth inhibition is on record?
Its growth inhibition is 6.45% (inactive).

For `C1#CCSCC#CCSC1`, which growth inhibition is on record?
Its growth inhibition is 40% (inactive).

With `COc1cc(CN2CCN(CCO)CC2)c(O)c(CN2CCN(CCO)CC2)c1` as the compound, how does the growth inhibition read?
Its growth inhibition is -5.45% (inactive).

For `Cc1ccncc1.[O]=[Ge].[O]=[Ge].[O]=[Ge].[O]=[Ge].[O]=[Ge].[O]=[Ge][OH].[O]=[Ge][OH]`, which growth inhibition is on record?
Its growth inhibition is -24.8% (inactive).

For `N#CCOS(=O)(=O)O`, which growth inhibition is on record?
Its growth inhibition is -3.25% (inactive).

Which growth inhibition does the source give for `CC1=NN(c2cc(S(=O)(=O)O)ccc2Cl)C(=O)C1N=Nc1ccccc1` (stereo not given) here?
Its growth inhibition is -20.6% (inactive).

With `CN1NC(=O)CC1c1ccccc1` (stereo not given) as the compound, how does the growth inhibition read?
The growth inhibition was 0.25% (inactive).

With `C/C(CCc1cnc2ccccc2c1)=N/NC(N)=O` as the compound, how does the growth inhibition read?
Its growth inhibition is 67.3% (inactive).

For `N#Cc1ccc(OCCCCCOc2ccc(C#N)cc2I)c(I)c1`, which growth inhibition is on record?
Its growth inhibition is -0.85% (inactive).

Which growth inhibition does the source give for `OC1(c2ccccc2)c2ccccc2Oc2cc(Cl)ccc21` (stereo not given) here?
Its growth inhibition is 2.15% (inactive).

With `C=CCOC(=O)c1c(Cl)c(Cl)c(Cl)c(Cl)c1C(=O)O` as the compound, how does the growth inhibition read?
The growth inhibition was 14.1% (inactive).

With `CC1COC(C(=O)O)(c2ccccc2)O1` (stereo not given) as the compound, how does the growth inhibition read?
The growth inhibition was -0.35% (inactive).

Which growth inhibition does the source give for `CCOC(=O)c1ccc(=O)n2c1[nH]c1ccccc12` here?
Its growth inhibition is -2.75% (inactive).

With `CCO/C=N/c1oc(-c2ccccc2)nc1C#N` as the compound, how does the growth inhibition read?
The growth inhibition was -12.1% (inactive).

Which growth inhibition does the source give for `CCCCCCCCCCCCn1[nH]c(C)c(C(=S)SCCCCCCCC)c1=O` here?
The growth inhibition was 3% (inactive).

Which growth inhibition does the source give for `O=C(Nc1ccc(C(=O)O)cc1)Nc1nccs1` here?
The growth inhibition was 7.2% (inactive).

For `COC(=O)C(C(=O)C(=O)NC1=C(Cl)C(=O)c2ccccc2C1=O)c1csc(-n2nc(-c3ccccc3)cc2-c2ccccc2)n1` (stereo not given), which growth inhibition is on record?
The growth inhibition was 26.1% (inactive).

With `CCOC(=O)NC(CCl)NC(=O)OCC` as the compound, how does the growth inhibition read?
Its growth inhibition is 6.4% (inactive).

With `COCn1cnc2c(ccn2C2OC(CO)C(O)C2O)c1=O` (stereo not given) as the compound, how does the growth inhibition read?
The growth inhibition was 4% (inactive).

For `CC(C)=CCNc1nc(Cl)nc2nc[nH]c12`, which growth inhibition is on record?
Its growth inhibition is -19.4% (inactive).

With `CCCCC(N)=O` as the compound, how does the growth inhibition read?
The growth inhibition was -5.2% (inactive).

With `O=C1C2C(C(=O)N1c1cccc3ccccc13)C1(Cl)C(Cl)=C(Cl)C2(Cl)C1(Cl)Cl` (stereo not given) as the compound, how does the growth inhibition read?
Its growth inhibition is 89.3% (active).

Which growth inhibition does the source give for `COc1ccc(NC(=O)CCC(=O)CC(=O)c2ccc(C)cc2)cc1` here?
The growth inhibition was 17.9% (inactive).

Which growth inhibition does the source give for `Cc1cc(=O)[nH]c(=O)[nH]1` here?
The growth inhibition was -17.7% (inactive).
